From PubChem BioAssay AID1259343 (VanderVen Lab, College of Veterinary Medicine, Cornell …, 2017) come the findings set out here.

The structures appear in SMILES notation. Hit rate of the full screen: of about 6,200 compounds, about 2,900 (47%) were called active. The set was probably picked from earlier hits. The list shows a part of the results. Values without a mark were called inactive. Rule as the data show it: active = inhibition above about 50%; inactive = the rest.

The nature of this assay: Mycobacterium tuberculosis growth inhibition, primary screen (AID 1259343). Particulars: inhibition: at 10 µM, hits give high values; outcome: 10 uM.
As a reminder, the inhibition is the change of the read-out against control, counted positive when it falls. As to `Fc1ccc(-c2noc3nc(NC4CC4)ccc23)cc1`, the inhibition is 92.9% (active).

Turning to `S=P(NN=C1CCSC1)(c1ccccc1)c1ccccc1`, the inhibition is 62.1% (active).

For `OCC1(Cc2ccccc2C(F)(F)F)CCN(c2ccc(Cl)cn2)CC1`, the inhibition is 8.01%.

With `OC(C#CCC(O)c1ccccc1)c1ccccc1` (stereo not given), the inhibition was 101% (active).

With `C(=NNc1ccc2ccccc2n1)c1cccs1`, the inhibition was 39.2%.

Turning to `O=S(=O)(/C=C/C=C/Sc1ccccc1)c1ccccc1`, the inhibition is 90.4% (active).

On to `CNC(=O)c1cccc(N2CCC(c3ccccc3OC)C2)n1` (stereo not given), for which the inhibition is 20.6%.

As to `C(=NOCc1ccc(CON=Cc2ccccc2)cc1)c1ccccc1`, the inhibition is 16.2%.

Regarding `O=C(c1cnn2ccccc12)N1CCCC(CCc2cccc(C(F)(F)F)c2)C1` (stereo not given), the inhibition is 93.1% (active).

Consider `CCOC(=O)COc1ccc2c(=O)c(-c3ccccc3)c(C)oc2c1`, for which the inhibition is 41.9%.

In the case of `N=C1c2ccccc2CN1c1ccc(OC(F)(F)C(F)F)cc1`, the inhibition is 64.2% (active).

Consider `Cc1ccc(N=C2NN=C(c3cc(F)ccc3F)CS2)c(C)c1`, for which the inhibition was 31.9%.

For `O=C(Nc1ccn(-c2ccccc2)n1)C1CCCC1`, the inhibition was 21.5%.

Regarding `Cc1cc(NC(=O)C(C)C)n(-c2nc3c(c(=O)[nH]2)CCC3)n1`, the inhibition is 101% (active).

Regarding `Cc1ccccc1C(=O)OC1CCCN(C)C1` (stereo not given), the inhibition was -3.69%.

On to `CC(C)Cc1noc(-c2ccc(-c3ccc4c(c3)OCCO4)nc2)n1`, for which the inhibition is 3.86%.

`O=C(NCc1cccs1)c1cc(Br)ccc1F`: the inhibition was 83.2% (active).

For the compound `O=C(NNC1c2ccccc2-c2ccccc21)c1ccccc1`, the inhibition is 32.6%.

On to `O=C(CSc1ncnc2sc3c(c12)CCCC3)N1CCOCC1`, for which the inhibition was 102% (active).

For `CCN(CC)c1ccc(/C=C2\SC(=S)N(NC(=O)c3ccc(OC)cc3)C2=O)cc1`, the inhibition was 8.8%.

As to `Cc1cc(=O)[nH]c(-n2nc(C)cc2NC(=O)C(c2ccccc2)c2ccccc2)n1`, the inhibition was 101% (active).

On to `CCCc1cc(NCC2CCCO2)n2nc3nc(C)cc(C)c3c2n1` (stereo not given), for which the inhibition was 98.6% (active).

On to `Cn1c(=NN=C2CC3CC=CC23)sc2ccccc21` (stereo not given), for which the inhibition was 102% (active).

`Cc1cc(=O)[nH]c(-n2nc(C)cc2NC(=O)c2cc(C)oc2C)n1`: the inhibition is 90.8% (active).

Take `O=c1c(O)cccc2cc(O)c(O)c(O)c12`: the inhibition was 64.6% (active).

Consider `N#Cc1ccc(C(=O)Nc2ccccc2N2CCCCCC2)cc1`, for which the inhibition is 39.7%.

Turning to `COc1cc2c(=O)[nH]c(-c3ccccn3)nc2cc1OC(F)F`, the inhibition is 43.2%.

Take `O=C(NCc1ccccc1F)C(C1CCCC1)N1CCN(C(=O)c2ccc(C(F)(F)F)cc2)CC1` (stereo not given): the inhibition was -35.5%.

`O=C(O)COc1ccccc1-c1nc(-c2ccccc2)c(-c2ccccc2)[nH]1`: the inhibition was 13.8%.

Take `N#Cc1ccc(C2C=C(c3ccc(Br)cc3)Nc3nc(C(F)(F)F)nn32)cc1` (stereo not given): the inhibition was 90.9% (active).

For the compound `O=C(Cc1cc(-c2ccc3c(c2)OCO3)on1)NCc1cccs1`, the inhibition is 90.9% (active).

For the compound `CCOc1ccc(OCCCOc2ccccc2Br)cc1`, the inhibition is 95.2% (active).

For the compound `CCc1sc(-c2nnc(CSc3nnc(-c4ccco4)o3)o2)cc1C`, the inhibition was -15.2%.

In the case of `CCC(=O)Nc1sc2c(c1-c1nc3ccccc3s1)CCN(CC)C2`, the inhibition is 60.8% (active).

Consider `Cc1ccc(CC(SCc2ccccc2)C(=O)O)cc1C` (stereo not given), for which the inhibition was 57.4% (active).

Turning to `CCn1nnc2c(N3CCC(Cc4ccccc4)CC3)ncnc21`, the inhibition is 75.6% (active).

In the case of `Cc1cc(NC(=O)c2cccc(F)c2)n(-c2nc3c(c(=O)[nH]2)CCC3)n1`, the inhibition is 101% (active).

With `Cc1cc(C)cc(NC(=O)CSc2ccc(-c3ccncc3)nn2)c1`, the inhibition is 84.3% (active).

As to `O=S(=O)(c1cccc(Cl)c1Cl)N1CCc2sccc2C1`, the inhibition was 17.2%.

As for `CC(C)(C)c1nnc(NC(=O)c2cc(C(F)(F)F)cc(C(F)(F)F)c2)s1`, the inhibition was 96% (active).

In the case of `CC(C)CSc1nnc(-c2cccc([N+](=O)[O-])c2)o1`, the inhibition is 97.8% (active).

For the compound `CSCCC(=O)N1CCC(C(=O)Nc2ccc(Oc3ccccc3F)cc2)CC1`, the inhibition is 76.3% (active).

As to `C1=C(CCNc2ncnc3sc4c(c23)CCC4)CCCC1`, the inhibition is 97% (active).

With `Oc1ccccc1CN1CCCn2cccc2C1c1cccc(C(F)(F)F)c1` (stereo not given), the inhibition is 22.1%.

Take `COCC(C)Nc1ncnc2c1c(-c1ccccc1)cn2-c1ccc(OC)cc1` (stereo not given): the inhibition was -15.1%.

For the compound `CNC(=O)Cc1noc(-c2cc3c(s2)CCCCCC3)n1`, the inhibition is 43.5%.

Regarding `CC(C)(C)c1ccc(C2=NC(=Cc3ccc4c(c3)OCO4)C(=O)O2)cc1`, the inhibition was -19.9%.

As for `ON=Cc1cccc(OCc2ccccc2)c1`, the inhibition was -7.21%.

With `N#CC(=Cc1ccccc1I)c1nc(-c2ccccc2)cs1`, the inhibition was 10.6%.

With `CCc1ccccc1Nc1nnc(SCC(=O)NC(C)C)s1`, the inhibition was 102% (active).

`CC(c1ccc(F)cc1)N(C)C(=O)CN1CC(O)CC1c1cc(F)ccc1F` (stereo not given): the inhibition was 84% (active).

As for `O=S(=O)(/C=C/c1ccccc1)NC1CCCCC1`, the inhibition was 17%.

Take `CN(C)c1ccc(NC(=O)C2C[C@H]2c2ccccc2)cc1C(=O)NC1CCCCC1` (stereo not given in full): the inhibition is 20%.

For the compound `Cc1cc(N2CCCC2)ccc1NC(=O)c1cccc(NC(=O)OC(C)(C)C)c1`, the inhibition is 20.1%.

For `COC(=O)c1c(C)[nH]c(C(=O)NC(C)Cc2cccc(Cl)c2)c1C` (stereo not given), the inhibition was 30%.

Regarding `CCOC(=O)CSc1ccc(NC(=O)c2ccc(C)cc2)nn1`, the inhibition is 93.7% (active).

Take `C=CCSc1nc2sc(C(=O)O)c(C)c2c(=O)[nH]1`: the inhibition was 26.3%.

As for `FC(F)(F)c1ccc2c(c1)Oc1sc(Cl)cc1NC2=S`, the inhibition was 92% (active).

Turning to `CC1OC(=O)[C@@H](C(C)C)NC(=O)C(C(C)C)OC(=O)[C@H](C(C)C)NC(=O)C(C)OC(=O)[C@@H](C(C)C)NC(=O)C(C(C)C)OC(=O)[C@H](C(C)C)NC(=O)C(C)OC(=O)[C@@H](C(C)C)NC(=O)C(C(C)C)OC(=O)[C@H](C(C)C)NC1=O` (stereo not given in full), the inhibition is 101% (active).

Take `FC(F)(F)c1ccc(-c2nc(CSc3nc4cc(Cl)ccc4o3)cs2)cc1`: the inhibition was 87.2% (active).

As to `O=S(=O)(NC1CCCCCCC1)c1ccccc1F`, the inhibition is 29.7%.

For the compound `COc1ccc(NC(=O)c2ccc(=O)n(C)c2)cc1Br`, the inhibition is 2.47%.

Take `CC(=O)N1CCC(NS(=O)(=O)c2ccc3c(c2)CCCC3)CC1`: the inhibition was 86.8% (active).

For `COc1cccc(NC(=O)N2CCN(CCCOC(c3ccc(Cl)cc3)c3ccc(Cl)cc3)CC2)c1`, the inhibition is 15.9%.

For the compound `CC(C)Cc1nnc(C(C)Sc2nc3ncc(Cl)cc3[nH]2)o1` (stereo not given), the inhibition was -8.41%.

`CN(Cc1ccc(-c2ccc(Cl)cc2)o1)C(=O)CCl`: the inhibition was 90.9% (active).

With `O=c1c(C=NCc2ccco2)c(NCc2ccco2)nc2ccccn12`, the inhibition is 88.3% (active).

As for `Cc1cc(-c2nnn(CC3(O)CCCCC3)n2)ccc1F`, the inhibition is 86.8% (active).

With `CCOc1cc(Cl)ccc1NC(=O)Nc1cccnc1`, the inhibition is 32%.

`Cc1ccc(=O)n(CC(=O)Nc2ccc(Sc3ccccc3Cl)cc2)n1`: the inhibition is 5.63%.

Consider `CC(C)(C)NC(=O)COc1ccc2oc3c(c2c1)CCCC3`, for which the inhibition was 31.6%.

On to `O=[N+]([O-])c1ccc(CON=Cc2ccc(Cl)cc2Cl)cc1`, for which the inhibition is -5.39%.

With `N#CC(C#N)=NNc1ccc(SC(F)F)cc1`, the inhibition was 82.4% (active).

With `Cn1cc(-c2nc(C(=O)NC34CC5CC(CC(C5)C3)C4)cs2)cn1`, the inhibition is 31.8%.

As to `CCOC(=O)C(CC)Sc1nnc(NC(=O)c2ccc(Br)cc2)s1` (stereo not given), the inhibition was 91.5% (active).

With `CN1CCc2c(sc(NC(=O)C(C)(C)C)c2-c2nc3ccccc3s2)C1`, the inhibition is 52.2% (active).

As to `COc1ccc(-n2cc(CNCc3ccc4c(c3)OCO4)c(-c3ccccc3Cl)n2)cc1`, the inhibition is 61.7% (active).

On to `COc1ccc(-c2nc(CN3CCN(c4ccc(C)cc4C)CC3)c(C)o2)cc1`, for which the inhibition is 67.6% (active).

For `CCc1cc(=O)[nH]c(-n2nc(C)cc2NC(=O)c2cccc([N+](=O)[O-])c2)n1`, the inhibition was 102% (active).

With `Cc1nc2ccccc2c(=O)n1NC(=S)NC(=O)c1ccc(Br)cc1`, the inhibition is 40.8%.

For `CCOC(=O)c1c(CC(C)C)csc1NC=C(C#N)C#N`, the inhibition was 100% (active).

For `Cc1cc(NC(=O)c2cccc3ccccc23)n(-c2nc(C)c(C)c(=O)[nH]2)n1`, the inhibition was -30.4%.

On to `FC(F)(F)c1nc(Nc2ccc3c(c2)OCCCO3)c2ccccc2n1`, for which the inhibition is 100% (active).

With `Cc1ccc(CSc2nc(CC(=O)NCCC(C)C)cs2)cc1`, the inhibition is 5.27%.

For the compound `Cc1cccc(Cn2nc(-c3ccc(F)cc3)c3sc(C)nc3c2=O)c1`, the inhibition is 94% (active).

Turning to `CCCc1cc(=O)[nH]c(-n2nc(C)cc2NC(=O)C2c3ccccc3Oc3ccccc32)n1`, the inhibition was 99% (active).

Turning to `O=C(CN1CCc2ccccc2C1)Nc1nc(-c2cc3ccccc3o2)cs1`, the inhibition is 5.08%.

On to `O=C(CCC(F)(F)F)N1CCC(CO)(CCc2ccccc2)CC1`, for which the inhibition was 25.8%.

For the compound `CC(=O)NCc1ccc(C(=O)Nc2ccc(Br)c(C)c2)cc1`, the inhibition is 93.7% (active).

As for `Cc1ccc(OCC(O)Cn2c(C)nc3sc4c(c3c2=O)CCC4)cc1` (stereo not given), the inhibition is 64.5% (active).

Turning to `COc1cc(COc2ccc(NC(C)=O)cc2)c(OC)cc1Br`, the inhibition was 19.7%.

With `O=C(NS(=O)(=O)c1ccc(Cl)s1)c1sc2cc(Cl)ccc2c1Cl`, the inhibition is 77.9% (active).

`CCc1cc2c(=O)n(CCC(C)C)c(=S)[nH]c2s1`: the inhibition is -39.7%.

On to `COc1cccc(OC)c1OCCCOc1ccc(C)cc1Cl`, for which the inhibition was 47.8%.

Consider `CC1=C(C(=O)OCCOc2ccccc2)C(c2ccccc2[N+](=O)[O-])NC(=O)N1C` (stereo not given), for which the inhibition is -7.53%.

Regarding `Cc1cc(=O)[nH]c(-n2nc(C)cc2NC(=O)C2CCCCC2)n1`, the inhibition was 101% (active).

On to `COc1cc(NC(=O)C(C)Oc2ccc(F)c(F)c2)cc(OC)c1` (stereo not given), for which the inhibition was 34.5%.

As for `O=C(NCCc1cc(Cl)cc(Cl)c1)c1ccc2c(c1)COCO2`, the inhibition was 25.3%.

As to `S=C1Nc2ccccc2C2CC=NN12` (stereo not given), the inhibition is 55.7% (active).

`CCOC(=O)c1nn(-c2ccc(OCC)cc2)c2nnc(Cc3cccnc3)c(=O)n12`: the inhibition is -11.2%.
